# High-throughput results (PubChem)
# The list is not random: actives were taken first. Their share in the collection is about 6.9%.
# HP1b binding inh = HP1-beta chromodomain-methylated histone interaction inhibition. P83916. AlphaScreen HP1-beta / biotin-H3K9me3 peptide binding. Potency, µM (highest dose often 114 µM), inactives show at the top dose activity change, negative = inhibition, hits mostly inhibitors. actives 0.56% (n = 390,000). AID 540317; also: nearly all actives have a fitted effect of over 70% in size
#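 Compound inhibition of the preformed complex between 50 nM HP1-beta and 50 nM biotinylated H3K9me3 peptide was read by AlphaScreen. Buffer was PBS pH 7.4 with 0.01% Tween-20. Incubations ran 30 min at room temperature, with 10 ug/mL donor/acceptor beads.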
# VDR inhibitor = vitamin D3 receptor (human) inhibition | P11473 | VDR-SRC2-3 peptide fluorescence polarization, 2 h | Potency, µM, for inactives: max response, negative = inhibition, most hits filed as inhibitors | actives 0.93% (n = 400,000) | AID 504847; also: % is scaled to controls: 0 for no effect and ±100 for the full control effect
# Target sequence (P11473 whole entry, looked up): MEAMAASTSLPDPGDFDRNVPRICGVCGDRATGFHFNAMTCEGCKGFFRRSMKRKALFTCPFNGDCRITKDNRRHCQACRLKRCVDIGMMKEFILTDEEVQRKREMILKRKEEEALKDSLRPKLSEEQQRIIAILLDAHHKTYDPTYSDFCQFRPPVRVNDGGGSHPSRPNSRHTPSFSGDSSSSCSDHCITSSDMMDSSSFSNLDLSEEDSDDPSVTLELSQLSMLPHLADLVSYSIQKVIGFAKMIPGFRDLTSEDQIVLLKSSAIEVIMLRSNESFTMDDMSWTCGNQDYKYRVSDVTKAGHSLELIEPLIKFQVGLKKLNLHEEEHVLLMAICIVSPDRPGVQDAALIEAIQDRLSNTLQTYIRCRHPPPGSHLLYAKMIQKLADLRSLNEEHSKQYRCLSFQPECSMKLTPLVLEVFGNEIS
#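 Fluorescence polarization assay measuring small-molecule disruption of VDR binding to the coregulator peptide SRC2-3. Compounds were pin-transferred (23 nl) into the reagent mix and incubated 2 h at room temperature before reading.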
# JMJD2A Tudor = inhibitors of human JMJD2A Tudor domain | Potency, µM (series often up to 114 µM), for inactives: at the highest dose activity change, negative = inhibition, most hits filed as inhibitors | actives 4.4% (n = 390,000) | AlphaScreen JMJD2A-Tudor / H3K4me3 peptide binding; also: % is scaled to controls: 0 for no effect and ±100 for the full control effect; nearly all actives have a fitted effect of over 50% in size
# PLK1 PBD inh = PLK1 (human) polo-box domain binding inhibition; P53350; AID 720504; Potency, µM, inactives show max response, negative = inhibition, most hits filed as inhibitors; Plk1 PBD binding of FITC phosphopeptide, fluorescence polarization; actives 2.8% (n = 360,000); also: series mostly up to about 57 µM; % is scaled to controls: 0 for no effect and ±100 for the full control effect; nearly all actives have a fitted effect of over 65% in size
# BAZ2B inh = blocks human BAZ2B | AlphaScreen BAZ2B-H3K14Ac peptide displacement | actives 4.4% (n = 360,000) | Potency, µM (series often up to 114 µM), for inactives: at the top dose activity change, negative = inhibition, hits mostly inhibitors | AID 504333 | Q9UIF8; also: % is scaled to controls: 0 for no effect and ±100 for the full control effect; nearly all actives have a fitted effect of over 60% in size
#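 AlphaScreen displacement: compounds (up to 110uM) incubated 30 min at room temperature with a preformed 50 nM BAZ2B/50 nM biotinylated H3K14Ac peptide complex in PBS pH 7.4 with Tween-20. Donor and acceptor beads at 10 ug/mL final added, 20 min light-protected before reading.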
# L3MBTL1 inh = blocks human L3MBTL1; AlphaScreen L3MBTL1–H3K9me1 peptide binding; Potency, µM (titrated, usually from 57.1 µM), inactives show top-dose activity, negative = inhibition, usual class: inhibitors; actives 0.66% (n = 230,000); Q9Y468; AID 485360; also: % is scaled to controls: 0 for no effect and ±100 for the full control effect; nearly all actives have a fitted effect of over 60% in size
#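 AlphaScreen proximity signal between nickel-chelate acceptor and streptavidin donor beads (final 10 ug/mL) reports binding of 50 nM L3MBTL1 to 75 nM biotin-H3 K9me1 peptide; complex incubated with compounds 30 min at room temperature; cefsulodin titration as control.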
# The depositor's hits bear a star; u = inconclusive; x = no result given; ! = a repeat was not active; [ ] = remark or other dose. Calls follow the shape of the dose curve; as a rule, active = well fitted curve in the direction sought with a large enough effect; inconclusive = small, poorly fitted or top-dose-only effect, or another doubt; inactive = no such curve, though single readings can be large; an effect the other way counts as inactive or inconclusive. Potency is read from the fitted curve at half-maximal effect.
SMILES,HP1b binding inh,VDR inhibitor,JMJD2A Tudor,PLK1 PBD inh,BAZ2B inh,L3MBTL1 inh
COc1ccc(C(=O)Oc2ccc(/C=N/Nc3ccc(Cl)c(C(=O)O)c3)cc2OC)cc1,-11%,-6%,u,u,50µM*,x
c1csc(CNc2ncncc2-c2ccoc2)c1,x,50µM*,x,x,x,x
COc1ccc(-c2nc3sc(CCNC(=O)c4cc(Cl)ccc4OC)c(C)n3n2)cc1,12%,-1%,-6%,x,-7%,x
O=C(CCc1nnc2n(Cc3ccccc3Cl)c(=O)c3ccccc3n12)Nc1ccc(F)c(F)c1,26%,-8%,u,x,3%,x
O=C(CCC(=O)NNC(=O)COc1ccc(Br)cc1)NCc1ccccc1,57%,-7%,-3%[11.4 µM],-8%,-13%,-1%
C=CC(=O)Nc1ccc(N(C)c2ccnc(Nc3ccc(N4CCN(C)CC4)cc3)n2)cc1,u,8%,35µM*,-5%,x,u
CC1/C(=C\c2ccc(Cl)cc2)C(=O)C2CC1C2(C)C (stereo not drawn),106%,-11%,50%,2%,14%,x
CC(C)CC1NC(=S)N(C2CCCCC2)C1=O (stereo not drawn),-9%,-24%,u,3µM*,-16%,-1%
O=C(NCc1ccccc1)c1ccc(/C=N/O)nc1,20%,0%,7.9µM*,-1%,56µM*,-6%
CC(C)(C)OC(=O)Cc1nnc(CNC(=O)c2ccccc2)s1,x,x,-4%,x,x,x
Brc1ccc(Nc2c3c(nc4nncn24)CCC3)cc1,41%,-4%,-13%,x,5%,x
COc1cc(CN2CCC(C(=O)N3CCN(c4ccccc4F)CC3)CC2)cc(OC)c1OC,u,4%,2.5µM*,-10%,50µM*,x
CCOc1ccc(CNC(=O)Cn2nc(C)c3c(C)n(-c4ccc(C)cc4)nc3c2=O)cc1,16%,-19%,40µM*!,30µM*,-32%,x
O=c1c2ccccc2c(C=NC2CCN(Cc3ccccc3)CC2)c(O)n1Cc1ccc2c(c1)OCO2,x,x,x,x,8.9µM*,-7%
Cc1ccc2[nH]c3c(c2c1)CN(C(=O)CN1CCCCC1)CC3,14%,20%,-14%,-7%,u,x
COC(=O)c1ccc2nc(-c3ccco3)c(Cc3cccc(Cl)c3)n2c1,x,x,x,-29%,x,x
Cc1cccn2cc(-c3cc4ccccc4oc3=O)nc12,-13%,-3%,89µM*,-28%,-9%,60%
COc1cc(/C=C2/C(=O)N(c3ccc([N+](=O)[O-])cc3)N=C2N2CCOCC2)ccc1O,u,u,-7%[11.4 µM],11µM*,u,-10%
COc1ccc(N2CCN(CC(O)COc3ccc(C(C)C)c(C)c3)CC2)cc1 (stereo not drawn),5%,-6%,u,x,-38%,x
CC1CCCN(C(=O)N2c3ccccc3Sc3ccccc32)C1 (stereo not drawn),31%,9%,6%,1%,-3%,x
Cc1ccc2nc(-c3ccc(NC(=O)COc4ccc(Br)cc4Br)cc3)sc2c1,30%,-16%,-6%,x,-1%,x
CN(/N=C/c1cc(Cl)cc(Cl)c1O)c1c(Cl)cccc1[N+](=O)[O-],u,1%,40µM*,-13%,10µM*,u
CC(C)=NNc1nc(-c2ccccc2)c(C)s1,u,-16%,-35%,21µM*,x,x
O=C1CCC(C(=O)OCC(=O)c2ccccc2)N1 (stereo not drawn),2%,u,u,27µM*,-18%,4%[11.4 µM]
N=C1C(c2ccccc2)=C(O)CN1c1cccc(S(=O)(=O)N2CCOCC2)c1,10%,u,20µM*,17µM*,-1%,2%
Cc1nn(C(C)C(=O)NCCc2ccco2)c(=O)c2nn(-c3ccccc3)c(C)c12 (stereo not drawn),1%,u,79µM*,u,-18%,x
O=C(Cn1c(=O)n(Cc2ccco2)c(=O)c2c3c(sc21)CCCCC3)Nc1ccccc1,-29%,-3%,32µM*,-27%,50µM*,u
COc1ccc(OCC(=O)NC(=S)N2CCCc3ccccc32)cc1,-26%,u,56µM*,u,50µM*,x
